tim23-1 inh – tim23-1 yeast growth inhibition; 1.3% of 330,000 active; inhibition, % at 20 µM; AID 463212; S. cerevisiae tim23-1 growth, BacTiter-Glo luminescence, 24 h;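 active means growth inhibition of the mutant yeast at or above 50%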;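 further: temperature-sensitive mutant grown at 25 °C; plate controls were DMSO-treated mutant yeast for no effect and medium wells lacking yeast for full effect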
TIM10 inh – TIM10 yeast growth inhibition; 1.4% of 330,000 active; S. cerevisiae TIM10 strain growth, BacTiter-Glo luminescence, 24 h; AID 463195; inhibition, % at 10 µM;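 active means inhibition of 40% or more at the single tested concentration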;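 further: wild-type TIM10 isogenic control strain grown at permissive 25 °C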
NALP3 yeast inh – inhibitors of NALP3 inflammasome in yeast; Yeast reconstituted NLRP3/ASC/caspase-1, beta-gal luminescence, 24 h; inhibition, % at 10 µM; 0.39% of 330,000 active; AID 2825;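 active means inhibition of 50% or more; inactive means inhibition below 50%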;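 further: plate controls were induced DMSO wells for no effect and uninduced yeast grown without galactose for full effect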
Yeast superoxide – yeast age-related superoxide inhibition as caloric restriction mimetic | AID 2690 | S. cerevisiae aged cells, superoxide DHE fluorescence; active compounds read low | superoxide response (% of plate mean), % at 10 µM | 0.18% of 330,000 active;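 active means superoxide response under a set limit, about three screen SD below normal, cut at about 65% in these data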;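 further: yeast aged for seven days with compound at 30 °C before DHE staining; 100% = average MFI of all compound-treated wells on the plate with controls excluded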
tim10-1 inh – tim10-1 yeast growth inhibition; S. cerevisiae tim10-1 ts strain growth, BacTiter-Glo, 24 h; inhibition, % at 20 µM; 2.2% of 330,000 active; AID 463190;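 active means inhibition of at least 40%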;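 further: mutant grown at 25 °C; 0% = DMSO wells with yeast and 100% = wells holding no yeast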
tim10-1 conf – confirmation of tim10-1 mutant yeast growth inhibitors; 56% of 7,400 active; S. cerevisiae tim10-1 ts strain growth, BacTiter-Glo, 24 h; inhibition, % at 20 µM; shares compounds with tim10-1 inh; AID 463213;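 active means inhibition of yeast growth at or above a set limit in either of two repeat tests at 20 µM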;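 further: tim10-1 mutant grown at permissive 25 °C to find synthetic lethal compounds; 0% = DMSO yeast wells and 100% = medium wells without yeast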
Active calls of the source: *; i = inactive; · = no result shown. A selection: hits, their analogues and other compounds. The true share with any hit is near 3.8%.

SMILES	tim23-1 inh	TIM10 inh	NALP3 yeast inh	Yeast superoxide	tim10-1 inh	tim10-1 conf
Cc1cc(C)c(C#N)c(SCC(=O)Nc2c(C)n(C)n(-c3ccccc3)c2=O)n1	7	-9	14	76	-7	·
CCC(=O)Nc1ccc(/C=C(\C(C)=O)C(=O)c2ccccc2)cc1	35	35	-10	96	38	·
O=C(/C=C/c1ccco1)Nc1ccccc1N1CCCC1	40	39	17	102	53*	46*
CC(C)(C)NC(=S)N/N=C\c1ccc(-c2ccc([N+](=O)[O-])cc2)o1	45	33	9	97	40*	33*
CCCN(CC(=O)Nc1cc(Cl)cc(Cl)c1)CC(=O)Nc1ccc(F)c(F)c1F	37	37	3	100	51*	29
O=C(OCC(=O)N1CCCC1=O)C1CCN(S(=O)(=O)c2ccc(Cl)c(C(F)(F)F)c2)CC1	3	6	13	125	-4	·
O=C(Nc1ccc(-n2cnnn2)cc1)c1cccc(S(=O)(=O)N2CCCC2)c1	7	9	15	104	-1	·
COc1ccc(Cl)cc1NC(=S)NCc1ccco1	35	20	2	99	55*	36*
COc1ccc(-c2cn3c(n2)CCC3)cc1	-7	6	13	105	0	·
COc1ccccc1/C=C/C(=O)NCC(=O)N/N=C/c1cc(Br)ccc1OC	11	8	10	100	28	·
CCc1ccc(C(=O)NNc2ccc(F)cc2F)cc1	6	-16	36	71	-5	·
Cc1nc2ccccc2nc(C)c1=NOCc1ccccc1Cl	10	7	-5	111	-2	·
O=S(=O)(c1ccc(NC(=S)N/N=C/c2c3ccccc3cc3ccccc23)cc1)N1CCOCC1	17	34	-1	144	50*	30*
Brc1cccc(-c2nnc(SCc3ccon3)n2-c2ccccc2)c1	45	26	10	99	41*	15
CCOC(=O)c1c(N2C(=O)CC(Sc3ccccc3C(=O)O)C2=O)sc(C)c1C (stereo unspecified)	32	-6	20	95	20	·
Cc1ccc(S(=O)(=O)c2nc(-c3ccccc3Cl)oc2N2CCN(C)CC2)cc1	19	-2	10	104	-5	·
Cc1ccccc1NC(=O)c1ccc([N+](=O)[O-])o1	39	37	13	100	51*	42*
Clc1ccc(Cn2ncc3c(NCc4ccco4)ncnc32)c(Cl)c1	45	12	28	101	42*	25
CCN1C(=O)/C(=C\N(C)C)c2ccccc21	-1	2	-10	127	14	·
CC(C)N(Cc1ccccc1)C(=O)COC(=O)c1ccc2c(c1)OCCO2	-12	-5	23	97	22	·
Cn1c(=O)c2c(nc(CN3CCN(c4ccccc4)CC3)n2CCCc2ccccc2)n(C)c1=O	27	17	11	97	43*	8
CCN(CC)CCN(Cc1cc2cc3c(cc2[nH]c1=O)OCO3)C(=S)NCCOC	-8	-2	-1	98	-24	·
O=C(NCCO)c1cc2c([nH]c3ccccc32)c(-c2ccccc2)n1	23	15	11	144	43*	14
CCOC1(OCC)C(c2ccc(N)cc2)C(C#N)(C#N)C1(OCC)OCC (stereo unspecified)	44	39	-6	108	42*	28
COCCNC(=S)N/N=C(\C)c1cccc(C(F)(F)F)c1	26	34	4	97	45*	15
SMILES	tim23-1 inh	TIM10 inh	NALP3 yeast inh	Yeast superoxide	tim10-1 inh	tim10-1 conf
Cc1ccc(-c2cc(-c3ccccc3)[nH]c(=S)c2C#N)cc1	36	2	-1	98	54*	26
CCCCc1ccc(NC(=S)N2CCN(C(=O)c3ccco3)CC2)cc1	36	25	17	106	43*	24
CCn1nc(C)cc1C(=O)Sc1cccc(Br)c1	-25	-3	-15	100	-17	·
CCn1c2ccccc2c2c3ncc4cccn4c3ccc21	37	16	20	105	49*	30*
O=C(COc1cc2oc(=O)cc(-c3ccccc3)c2cc1Cl)NCc1ccccn1	-10	-24	5	103	42*	-58
NS(=O)(=O)c1ccc(N2C(=O)C(=O)/C(=C(/O)c3ccccc3)C2c2ccc(Cl)cc2)cc1 (stereo unspecified)	5	-1	-18	98	4	·
CCN(CC1COc2ccccc2O1)C(=S)Nc1ccc(F)cc1 (stereo unspecified)	47	32	27	101	45*	30
CCOC(=O)CC1C(=O)NCCN1C(=O)c1ccc(Cl)cc1Cl (stereo unspecified)	7	1	-2	102	7	·
COC(=O)CSc1nc2c(c(-c3ccco3)c1C#N)CCCC2	31	25	-1	95	47*	40*
CC(C)CC(c1nnnn1Cc1cccs1)N1CCN(c2nc3ccccc3s2)CC1 (stereo unspecified)	1	28	-3	99	30	·
CCCN(CC(=O)Nc1ccccc1Br)CC(=O)Nc1ccc(F)c(F)c1F	24	-4	16	94	31	·
Cc1ccc(-c2csc(NC(=O)c3cccc(S(=O)(=O)N4CCN(C)CC4)c3)n2)cc1	12	28	29	122	4	·
COc1cc(C2Nc3cccc4cccc(c34)N2)ccc1OC(C)=O	29	37	4	101	41*	39*
O=C(NC1CCCC1)c1cccc(Cl)c1	8	-2	-10	99	-10	·
Fc1ccc(-c2nnc(CN3CCN(c4ncc(C(F)(F)F)cc4Cl)CC3)o2)cc1	31	7	10	84	49*	24
Cc1ccccc1N1CCN(C(=O)c2ccccc2NC(=O)C2CC=CCC2C(=O)O)CC1 (stereo unspecified)	-6	3	0	105	7	·
S=c1[nH]nc(C23CC4CC(CC(C4)C2)C3)n1Cc1ccco1	24	22	14	106	40*	25
Cc1noc(C)c1COc1ccccc1C(=O)N(C)Cc1ccc(C(C)(C)C)cc1	49	17	-2	149	42*	20
COc1ccc2c(c1)C(=O)C(=O)N2	4	-2	8	111	15	·
COc1cc(C(=O)N/C(=C\c2cn(C)c3ccccc23)C(=O)NCCN2CCOCC2)cc(OC)c1OC	-4	7	18	119	8	·
O=C1C(Cl)=C(NC2CCCCC2)C(=O)N1Cc1ccccc1	23	-5	1	96	15	·
Fc1cccc(NC(=S)Nc2cccc3ccccc23)c1	21	22	20	107	30	·
Cc1cc(-c2ccccc2)n2ncc(-c3ccccc3)c2n1	31	-2	24	92	32	·
